# Screening data (PubChem BioAssay)
# Pf apPOL block: Pf-apPOL DNA polymerase inhibition | Recombinant Pf-apPOL, molecular beacon fluorescence, 1.5 h | inhibition, % at 10 µM | 210,000 compounds, 0.25% hits
# mHTT CaM bind: inhibitors of human mutant huntingtin-calmodulin interaction | P42858 | inhibition, % at 15 µM | 190,000 compounds, 3.6% hits | AlphaScreen His-mHTT/GST-CaM binding, luminescence
# Hits are given with their value; - = inactive; . = no result shown. Only some compounds are listed: those with a hit (about 3.6% of all), similar ones and a draw of the others. No stated cut-off is given here; in the data, active means inhibition above about 50%; inactive means the rest.
SMILES,Pf apPOL block,mHTT CaM bind
COC(=O)c1cnc2nc(C)ccc2c1Nc1ccc(C)c(Cl)c1,-,78
CCc1[nH]nc2c1C(c1ccccc1[N+](=O)[O-])C(C#N)=C(N)O2 (configuration not stated),-,-
CCCCN(C)S(=O)(=O)c1ccc(F)c(C(=O)Nc2ccc(Cl)cc2)c1,-,-
COc1ccccc1NC(=O)CN(C)S(=O)(=O)c1ccc2[nH]c3c(c2c1)CCCC3,-,-
Nc1nc(CSc2ncn[nH]2)nc(Nc2ccc(F)cc2)n1,-,-
O=C(Cn1c2c(c3ccccc31)CCC2)Nc1cc(F)ccc1F,-,76
CC(=O)Nc1ccc(Nc2nc(-c3ccccc3)cs2)cc1,-,-
O=C(Nc1ccc(N2CCN(c3ccccc3)C2=O)nc1)c1ccc(F)c(F)c1,-,-
CS(=O)(=O)N(CC(=O)NCc1ccncc1)c1ccccc1F,-,-
Cc1c(Cl)c(C)c([N+](=O)[O-])c(O)c1C=Nc1ccc2oc(-c3ccncc3)nc2c1,-,-
COc1ccc(-c2nc3ccc(N=Cc4cc5c(cc4[N+](=O)[O-])OCO5)cc3o2)cc1,-,-
Cc1cc(-c2ccccc2)n(-c2cc(Nc3cccc(C(F)(F)F)c3)ncn2)n1,-,93.0
COc1cc([N+](=O)[O-])cc(C=NC23CC4CC(CC(C4)C2)C3)c1O,-,-
O=C(CS(=O)(=O)c1cn(Cc2ccccc2Cl)c2ccccc12)NC1CCCCC1,-,-
COC(C(=O)Nc1ccccc1C(=O)NC1CCCCC1)c1ccccc1 (configuration not stated),-,-
O=c1[nH]c(CNC2CC2)nc2sc3c(c12)CCN(Cc1ccccc1)C3,-,-
CC(=O)N1CCC2(CC1)N=C(c1ccccc1O)CC(c1ccc(Cl)cc1)N2 (configuration not stated),-,-
CC(C)CC1C(=O)N(Cc2cn(Cc3ccco3)nn2)CCS(=O)(=O)N1Cc1ccc(-c2ccc(F)nc2)cc1 (configuration not stated),-,60
CCOc1cc2[nH]c(=O)n(CCCC(=O)NCc3cccnc3)c(=O)c2cc1OCC,-,-
CCn1c(SC)nnc1-c1nn(C)c2c1CN(C(=O)c1ccccc1F)CC2,-,-
COc1ccc(O)c(C(=O)C=Cc2ccc3c(c2)OCCO3)c1,-,61
CC(C)N1C(=O)C(C)(C(=O)Nc2cccc(Cl)c2)Oc2cccnc21 (configuration not stated),-,-
COC(=O)C1CN(Cc2ccc(F)cc2)CCS(=O)(=O)N1Cc1ccc(C(F)(F)F)cc1 (configuration not stated),-,68.8
O=C1NC(=O)/C(=C/c2cc(Cl)c(OCc3ccc(F)cc3)c(Cl)c2)N1,-,-
CCOc1cccc2c1OC1(CCCCC1)N1N=C(c3cccs3)CC21 (configuration not stated),-,-
SMILES,Pf apPOL block,mHTT CaM bind
Cc1cc(N2CCCCCC2)n2nc(CN3CCCCC3C)nc2n1 (configuration not stated),-,-
O=C1OC(c2cccc(F)c2)=N/C1=C\c1ccc(F)cc1,-,-
COc1ccc(/C=C2\C=C(c3ccccc3)N(c3ccc(F)cc3)C2=O)cc1,-,53
Cn1nc(-c2nc(-c3ccc(F)cc3)no2)c2c1CCN(C(=O)c1ccncc1)C2,-,-
CCCN(CCO)Cc1ccc(Cl)c(Cl)c1,-,-
CC(=O)c1csc(-c2ccc(OCC(F)(F)F)nc2)n1,-,.
O=C(c1cc2cn(C3CC3)cc2s1)N1CCN(Cc2ccc3c(c2)OCO3)CC1,-,63
Cc1ccc(OCC(=O)Nc2ccc(C(C)C)cc2)cc1,-,-
Cc1cc(C)cc(NC(=O)Cc2nc(-c3ccccc3)n[nH]2)c1,-,-
COc1ccccc1NCN1C(=O)c2ccccc2C1=O,-,-
O=C(Nc1ncc(Cc2cccc([N+](=O)[O-])c2)s1)c1ccco1,-,-
O=C(Nc1ccc2c(c1)C1C=CCC1C(C(=O)O)N2)c1ccc(Cl)cc1Cl (configuration not stated),-,94
Cc1ccccc1C1SCC(=O)N1CC(=O)N1CCN(C)CC1 (configuration not stated),-,-
O=[N+]([O-])c1ccc(NNc2ccccc2)c([N+](=O)[O-])c1,.,69
Cc1cc(-c2nnc(NC(=O)C3CCCN(S(=O)(=O)c4cccs4)C3)o2)nn1C (configuration not stated),-,51
COc1ccc(NC(=O)C2CCN(c3nccnc3Oc3ccccc3C)CC2)cc1F,-,-
Cc1nc(C)n(CC(O)COc2ccc(-c3ccccc3)cc2)n1 (configuration not stated),-,-
COc1cccc(/C=C2\CS/C(=C\c3cccc(OC)c3OC)C2=O)c1OC,-,53.0
CCOc1ccccc1NC(=O)c1c(NCc2ccccn2)sc2c1CCC2,-,58
Cc1ccc(CCNC(=O)CN(C)S(=O)(=O)c2ccc3[nH]c4c(c3c2)CCCC4)cc1,-,59
N#CC1=C(N)C(C#N)(C#N)C(c2cccc(F)c2)C2CCCC=C12 (configuration not stated),-,-
Cc1cc(N2CCN(C)CC2)nc2ccc(NC(=O)/C=C/c3cccnc3)cc12,-,-
CCOc1ccc(S(=O)(=O)Nc2ccc3c(c2)CCCN3S(=O)(=O)CC)cc1F,-,-
CC(C)(C)c1cc(O)c(C(C)(C)C)cc1O,-,-
O=C1CC(c2cccs2)CC2=C1C(c1ccc(Cl)c(Cl)c1)Nc1ccccc1N2 (configuration not stated),-,77
SMILES,Pf apPOL block,mHTT CaM bind
CCOC(=O)c1cnn(-c2c(Cl)cc(Cl)cc2Cl)c1-c1ccccc1,-,.
CC(C)(C)c1ccc(C(=O)N2CCC(=O)N([C@H](COCc3ccccc3)Cc3ccccc3)CC2)cc1,-,-
O=C(CN1C(=O)NC2(CCCCC2)C1=O)NCc1ccccc1F,-,-
CC1(C)OC(=O)C(=Cc2ccc(-c3ccc(Br)cc3)o2)C(=O)O1,-,-
COc1ccc(C2CC(O)(c3ccccc3)Oc3cc(OC)ccc32)cc1 (configuration not stated),-,80
COC(=O)C1CN(CCc2ccccc2)CCS(=O)(=O)N1Cc1ccc(Cl)cc1 (configuration not stated),-,71.1
N#CC1C(c2ccc3ccccc3n2)=CN(CC(=O)c2ccc([N+](=O)[O-])cc2)c2ccccc21 (configuration not stated),75,-
CCCCCCN1C[C@@H](n2cc(C3CC3)nn2)[C@H](O)C[C@@H]1c1ccc(OC)cc1,-,-
CC(C)c1ccc(/C=C2\C(=O)Nc3ccc(F)cc32)cc1,-,100
O=C1OCCN1C(=O)[C@H]1[C@H](c2ccc(Cl)cc2)C(c2ccccc2)=NN1c1ccccc1,-,-
COc1ccc2nsnc2c1,-,.
Cc1cccc(N=C2C(=O)Nc3ccc(Br)cc32)c1C,-,66
COc1cc(OC)c(C2SCCN2S(=O)(=O)c2ccc(Cl)cc2)cc1OC (configuration not stated),-,-
CNCC12CCCC1N(CCOC)C(=O)CC2 (configuration not stated),-,-
COc1ccc(C2=NC3(CCNCC3)NC(c3cc(Br)ccc3O)C2)cc1 (configuration not stated),-,71
O=C(O)c1coc2c1C(=NNc1ccccc1)CCC2,-,.
CC(=O)NC1=NN(C(C)=O)C2(S1)C(=O)N(C(C)=O)c1ccc(Br)cc12 (configuration not stated),-,52
